# Measurements taken from PubChem BioAssay AID1508600 (Functional Genomics Laboratory (NCATS/FGL), 2020).
# Hit rate of the full screen: of about 53,000 sequences, about 3,700 (7%) were called active.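 Rule for the calls: active = gene knockdowns whose robust z-score for IL-1 alpha signal is at least 2 or at most -2, so actives lie on both sides; inactive = the rest.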 This excerpt belongs to a sample that is enriched for actives.
# Assay: Components of the Cytosolic LPS Sensing Pathway: Gene Identification via Genome-wide siRNA Screen
# Conditions: RAW264.7 macrophages, IL-1a HTRF, actives lie on both sides, screened at 100 nM (by protocol), cells primed 5 h with Pam3CSK4 first
# Description: Non-canonical inflammasome activation by cytosolic LPS is a critical component of the host response to Gram-negative bacterial infection, however we lack a comprehensive understanding of the cellular processes that control this pathway. Here we describe a genome-wide siRNA screen to identify genes regulating the mouse macrophage IL-1 alpha response to cytosolic LPS.
# RAW264.7 cells were maintained in complete DMEM media, comprising DMEM with 4.5 g/L glucose, 10% FBS (Gemini Bio-Products, West Sacramento, CA), 2 mM Glutamine (Lonza) and 20 mM HEPES (Lonza), hereafter complete DMEM.
# The RNAi screen was conducted in 384-well format using the Ambion Silencer Mouse Genome siRNA Library (#4391425), which consists of three unique, nonoverlapping, nonpooled siRNAs for each of 17,000 gene targets. siRNA reagents ([…]) were stamped into 384-well white flat-bottom microplates (Corning, 3570) using a Velocity11 VPrep liquid handling system (Agilent) integrated into a BioCel robotic platform (Agilent) in columns 1-22, leaving columns 23-24 empty for negative (Ambion, Negative control #1) and positive (mouse Casp4) controls, respectively. The median value of each plate's negative control column was used to normalize sample wells, and the positive control was used to assess transfection efficiency and assay performance.
# Lipofectamine RNAiMAX Transfection Reagent ([…]; Invitrogen) was added in […] serum-free, antibiotic-free media to plate wells using a Thermo Scientific Matrix WellMate and Microplate Stacker. Plates were incubated for 45 min at room temperature to allow for the sufficient formation of siRNA-lipid complexes. Cells were seeded at a density of 1x10^4 cells per well in 20 microL media containing 20% (vol/vol) FBS without antibiotics. The final concentration of siRNA in each well was 100 nM. Cells were cultured for 48h at 37 degrees C in 5% CO2 before addition of […] of TLR ligand Pam3CSK4 for 5 hours. The medium was then removed, replaced with […] growth media and cell were transfected with […] of LipidA and TransIT-TKO (Mirus) for 24 hour. At the end of the LipidA treatment, […] of supernatant was transferred to a 384 Greiner Bio-one non-binding low volume plate and […] of IL-1a HTRF reagent (Cisbio, 62MIL1APEH) was added and incubated at room temperature overnight. The plates were read on an EnVision plate reader (PerkinElmer). Cell viability was measured by adding 20ul Cell Titer Glo to the original plate and running a luminescence read on the EnVision. The quantified IL-1a signal for each siRNA gene-targeted well was divided by the median of the negative control wells and multiplied by 100 to achieve a negative control normalized value for each well/siRNA. This normalized value was then used to generate a robust z-score by first taking the log of each value and then by subtracting the median and dividing by the […].
row,Sequence,z-score
1,AUAAGAUGUUGCUCGGAACTT against Olfr1193,1.26 (inactive)
2,GGUGUGAUGCUUGAGUGUCTT against Skint3,2.08 (active)
3,GGAGCUUUCAGCUAAGACATT against Rassf4,0.671 (inactive)
4,GGACAGACUGAAUGAGCAGTT against Faf2,2.24 (active)
5,GGGAAUUUGCUCCUGAAAGTT against Pcdhb6,-0.936 (inactive)
6,GCCCGGAAUAUAUAGCCCUTT against Hdac10,-0.706 (inactive)
7,CGUAAUACAAUCCAGUUCATT against Aqr,-2.18 (active)
8,GGAGCGAAGUGAUGAAUAATT against Prph2,0.0677 (inactive)
9,GGCUUGCUUUGCUUCCCUUTT against Med28,-1.24 (inactive)
10,GGCCCUUCCAGAAGAUACATT against Speer3,-1.1 (inactive)
11,GCUUUUUACAGGAUAUACATT against Zfp644,-0.143 (inactive)
12,GCUAUGAAAGAGGGAAGCUTT against Cyp2c54,0.164 (inactive)
13,GGCUAUGGAAACCACCACATT against Nrg3,-1.21 (inactive)
14,CCAUAUACCCUUGAAUUCCTT against Tmem185b,0.154 (inactive)
15,GGGUUUCUUGUUUCUUAGATT against Aldh6a1,-0.00669 (inactive)
16,GGUGAUGUUCUAACCCUGCTT against Trex1,-0.0124 (inactive)
17,GGUCAGCCAGACCAUUUCUTT against Edc3,-1.27 (inactive)
18,AAUGGCAUAGGUCCUAUUATT against Tcaim,-0.011 (inactive)
19,GGAUGUGUUAUCGGUGCUCTT against Mup21,-0.303 (inactive)
20,GCAUACCGGAUAAACUGAATT against Apoc1,-0.916 (inactive)
21,CCACAUGAACAAUUUGGGCTT against Rpl9,0.0288 (inactive)
22,CGUGUGUGUCAUGUUACGGTT against Dusp2,-0.901 (inactive)

row,Sequence,z-score
1,GGGCACAUACUCAGAUGAATT against Ngfr,-0.62 (inactive)
2,GCUCAACACUCGACAUUGUTT against Rrm1,-2.56 (active)
3,GGCCAUUGUUACUGGAAAATT against Elmo2,-0.353 (inactive)
4,GGUUCCUGGAUGGUUCCUATT against Vtcn1,1.45 (inactive)
5,GGGUUUCACAGGCAAACAGTT against Suclg1,-0.904 (inactive)
6,CCUCAUAGGCUUGACAAUUTT against Exoc2,-0.0626 (inactive)
7,GGAAAUGUGGAGAGAAAAUTT against P2ry4,1.02 (inactive)
8,GCAGCUAACUCCAAGUCAGTT against Tfam,-1.42 (inactive)
9,GCUUUUUUAUGCAUUCCAATT against Rock1,0.575 (inactive)
10,GCAAAAGUAUUUUGUGUCCTT against Aamp,0.241 (inactive)
11,UCACAACUGUCUGUUCUCATT against Klk1b3,-1.19 (inactive)
12,CCUGGACCCAUGAAGUCUUTT against Ahnak,0.911 (inactive)
13,GCCGGACUUCCCAUCUGUUTT against Srebf1,-0.784 (inactive)
14,GGGAAGAAGAAAAAGAUGATT against Peak1,-0.506 (inactive)
15,GGAACAGCCUAUGUGGUCUTT against Sf3b6,-2.17 (active)
16,GGUCUUUCCCAGGAUUCCATT against Rab19,-0.837 (inactive)
17,GGAGAAAAUCAACAAGAUCTT against Ppp2r2c,-0.437 (inactive)
18,CCUGAUUCCAAAUGUGUUUTT against Sgcb,0.158 (inactive)
19,GCUGGAACUUAGUGUUCAGTT against Kat6b,1.45 (inactive)
20,CGUUUGAUGAGACCAUGUATT against Vwf,-0.459 (inactive)
21,CGUUUGCUCUAAAGCCAGGTT against Smagp,0.886 (inactive)
22,GGAUGUGAUCAUAGCAUGGTT against Slc35e1,-2.07 (active)

row,Sequence,z-score
1,GGAAGACCUUCAGAGAGAATT against Ell2,4.25 (active)
2,GGGCAACUUUGAGUUCGAATT against Dok2,0.294 (inactive)
3,GGAGCAGAUACAGAAGAUCTT against Pfdn2,-1.21 (inactive)
4,CCCUAGAAUUAUAUCCUGUTT against Col4a1,-0.494 (inactive)
5,GGCCAAGAGAAUCUAAAGATT against Strn4,-0.338 (inactive)
6,GGAUUCACGUAAGAUUGACTT against Prl6a1,0.0592 (inactive)
7,GGCUUUGAGAGGAACACCATT against Sh2d4b,-2.49 (active)
8,GCACUGCAACACUUGGUCCTT against Lcn12,-0.99 (inactive)
9,GGAAUGAUUUUUGUUUGCUTT against Sf3b3,-1.6 (inactive)
10,GGAUCGAAUCAGGAAUGAATT against Nphs1,1.39 (inactive)
11,CGUACUAUAGUAAAUCCAGTT against Clk1,2.4 (active)
12,GGCUGUGAGAUAGAUCUAATT against Arhgef40,2.07 (active)
13,GGCAGGAUAUGUAUUCUGATT against Tmem121b,1.15 (inactive)
14,CCUCUUAGCUAGAUCUUACTT against Smu1,-2.41 (active)
15,GGACCGGUGUAAGCUUCGATT against Hinfp,2.05 (active)
16,CCUGAUAAGCAAAUACGGCTT against Rep15,-0.893 (inactive)
17,GGAAACGUAUGAACAAUAATT against Sema4f,0.896 (inactive)
18,CCAAUCUUCUCCUCAAGACTT against Olfr101,-0.0712 (inactive)
19,GGAUUUCAAAUGGAAACAATT against Vmn1r45,-1.15 (inactive)
20,GUUGUCCUCUUUGUCAUCATT against Olfr502,-3.63 (active)
21,CGAAAGGUCAAAUUAACAGTT against Serpinb5,1.23 (inactive)
22,GGAAAUGCAGUUGUGAAUGTT against Rab4a,-2.03 (active)

row,Sequence,z-score
1,GCUUGUAUUGCUUGUCUUUTT against Olfr172,1.89 (inactive)
2,GGUGUCAUGAUGGAGCUGATT against Crygc,0.862 (inactive)
3,CGGGAAGCAUCACUAUUUCTT against Nabp1,-0.822 (inactive)
4,GGGUGGAGAAAUUUUAAUGTT against Dse,-0.22 (inactive)
5,GGAGGAGAAUGCCACAACUTT against Cd320,-0.227 (inactive)
6,GGAUCAAGAAAAGAUGAAATT against Galnt1,-0.858 (inactive)
7,GGAUGAGAAGAAAGAAGAUTT against Srrt,-1.36 (inactive)
8,GCCUCUUAAUUUUAAGCUGTT against Gpr82,-0.505 (inactive)
9,CCUGAGCUAGAAUCUCAGATT against Zmat2,0.715 (inactive)
10,CCGAAUAUCGAGUUCCCAATT against Ceacam20,-0.0196 (inactive)
11,GCAUUACCAAAAGCAGUCUTT against Lyn,-1.46 (inactive)
12,CGAGGAUGCUUUUUAAAAATT against Inip,-0.0653 (inactive)
13,GCCUUUCAUGGAUUAACCUTT against Gsdmc,-2.03 (active)
14,GGACUGAUAGAGGACUUCCTT against Bloc1s6,-0.56 (inactive)
15,CAACUCUCUUGCUCAGACATT against Olfr814,-0.268 (inactive)
16,GGCCCAACCUUGGAUCUUUTT against Nudt22,0.751 (inactive)
17,CCAUUGGUUUUGAGGAUAUTT against Pomp,-1.18 (inactive)
18,GGAUUUGUCAAUGCAAUAATT against Olfr1012,-2.68 (active)
19,GGAGCAUAUAUAGAAUUAGTT against Mrps22,3.01 (active)
20,GCUACUUGCUCAUACAAAGTT against Rag2,0.65 (inactive)
21,GGCUGGCUUUGAACUCAAUTT against Zfp36,-1.28 (inactive)
22,GGCUGUUUGCCAAAAAAAATT against Ppp1r16a,-0.36 (inactive)

row,Sequence,z-score
1,GGUGGAUUCUAUUAAAUGCTT against Gm14461,0.462 (inactive)
2,GCAUGAUCUCAGGUGUUUGTT against Timm13,-1.54 (inactive)
3,GCUGUACGAGCAUACUGUGTT against Tnxb,-1.46 (inactive)
4,GCUUUUGGUACAGGAUGCCTT against 5830411N06Rik,-2.68 (active)
5,GCCAUACGAUCUGCAUUUCTT against Zbtb38,-1.85 (inactive)
6,GUCAGUAUGGAGCGAUGGGTT against Zmiz2,0.695 (inactive)
7,GGAGCCUAUACUGAUUUAUTT against Tomm7,2.13 (active)
8,GCAACAACCACCAAAUCUATT against Prol1,-1.53 (inactive)
9,GGAAAUGGAUCCAGAAUAUTT against Smarca1,-1.12 (inactive)
10,GGCCAGUUUAAACCAGUCUTT against Frmd6,0.583 (inactive)
11,CCGAGAACAGUUGAAGAAGTT against Srbd1,0.174 (inactive)
12,CGAUCUGUGAUUGAACCACTT against Pak1,-0.0456 (inactive)
13,CCAAGUCAGUGCUGUAAAGTT against F830104G03Rik,-1.58 (inactive)
14,CCAGCCAUAUCAACCGUAUTT against Lzts3,0.084 (inactive)
15,CCUUACCCUGUUAUACAAGTT against Hirip3,2.69 (active)
16,CCUGAAGAGGAUGAUAUGGTT against Fam221a,0.144 (inactive)
17,GGAACUGUCCGAUCUUAGATT against Prrg4,-1.88 (inactive)
18,GCUCGUUGCAUAAAAAGAGTT against Creg2,-0.286 (inactive)
19,GCCAACCAAAACCUAAGCATT against Gjc1,-1.44 (inactive)
